# Results filed as inconclusive are left out. Entries that show only a call come without a potency. Values without a mark were called inactive. The source made the active and inactive calls. Calls follow the shape of the dose curve; as a rule, active = well fitted cell-killing curve with a large enough effect; inconclusive = small, poorly fitted or top-dose-only effect; inactive = flat fitted curve, though single readings scatter.
# Test: Cellular viability qHTS for adrenocortical cancer (ACC) cell line SW-13 (AID 1963989); also: nearly all actives have a fitted effect of over 65% in size;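 as to activity (max response): cells grown in serum-free medium with ITS supplement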
# Settings: SW-13 ACC cells viability, CellTiter-Glo, 48 h; activity (max response): active compounds read low
# Outline: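 Compound titrations (up to 46 uM final, in DMSO) were applied to SW-13 cells for 48 h at 37C/5% CO2. Reading used CellTiter-Glo after 20 min at room temperature; fitted curves yielded IC50 and efficacy.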
# Potency is read from the fitted curve at half-maximal effect.
Structure (SMILES),Potency,activity (max response)
CNCc1ccc(-c2cc(-c3nc(-c4ccc(S(=O)(=O)C(C)C)cc4)cnc3N)on2)cc1,3.98 µM (active),–
C=C1/C(=C\C=C2/CCC[C@]3(C)[C@@H]([C@H](C)CCCC(C)(C)O)CC[C@@H]23)C[C@@H](O)C[C@@H]1O,28.2 µM (active),–
CN(C)CCCSc1ccccc1NC(=O)/C=C/c1ccccc1,–,8.03%
O=C1CC(c2c[nH]c3ccc(F)cc23)C(=O)N1 (stereo unspecified),–,-18.5%
Clc1ccc(-c2nc3sccn3c2/C=N/OCc2ccc(Cl)c(Cl)c2)cc1,–,3.29%
CC(C)(C)NCC(O)COc1cccc2c1CCC(=O)N2 (stereo unspecified),–,3.97%

# Test: Cellular viability qHTS for adrenocortical cancer (ACC) cell line NCI-H295R (AID 1963990); also: nearly all actives have a fitted effect of over 60% in size
# Settings: CellTiter-Glo ATP luminescence, 48 h; series mostly up to 46.1 µM
# Outline: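 Readout: CellTiter-Glo luminescence, 20 min RT. Exposure: 48 h, 37C/5% CO2. Cells: NCI-H295R, ITS-DMEM serum-free. Range: up to 46 uM. Analysis: 4PL fit, IC50 plus efficacy.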
row,Structure (SMILES),Potency
1,CN1CCN(c2ccc3nc(-c4c(N)c5c(F)cccc5[nH]c4=O)[nH]c3c2)CC1,17.8 µM (active)
2,C[C@H]1[C@H](C)CC[C@]2(C(=O)O)CC[C@]3(C)C(=CC[C@@H]4[C@@]5(C)CC[C@H](O)C(C)(C)[C@@H]5CC[C@]43C)[C@H]12,inactive
3,CN1CCCN(C(=O)c2cccc(-c3ccc(/C=C4/C(=O)Nc5ccc(Cl)cc54)o3)c2)CC1,4.47 µM (active)
4,C[C@]12CCC3[C@@H](CC[C@H]4NC(=O)C=C[C@]34C)[C@@H]1CC[C@@H]2C(=O)Nc1cc(C(F)(F)F)ccc1C(F)(F)F (stereo partly specified),inactive
5,O=C(c1ccc(F)c(F)c1Nc1ccc(I)cc1F)N1CC(O)([C@@H]2CCCCN2)C1,5.62 µM (active)
6,CCS(=O)(=O)N1CCC([C@@H](C)n2c(C)c(C(=O)NCc3c(OC)cc(C)[nH]c3=O)c3ccccc32)CC1,inactive
7,CCC[C@H](N[C@H]1CCc2cc(F)cc(F)c2C1)C(=O)Nc1cn(C(C)(C)CNCC(C)(C)C)cn1,25.1 µM (active)
8,CC(C)NC[C@@H](O)COc1ccc(CC(N)=O)cc1,inactive
9,CCC(CC)CC1(C(=O)Nc2ccccc2SC(=O)C(C)C)CCCCC1,inactive
10,CC(=O)c1ccc2c(c1)c1cc(C(C)=O)ccc1n2CCNC(C)C,1.58 µM (active)
11,OC[C@@H](O)[C@@H](O)[C@H](O)[C@H](O)CO,inactive
12,CCNCCc1ccc(CN(CC)c2cc(OC)ccc2[C@@H]2CCc3cc(O)ccc3C2)cc1,3.98 µM (active)
13,CCC(C)(CN(C)C)OC(=O)c1ccccc1 (stereo unspecified),inactive
14,CC(/C=C/[C@@H]1C[C@]1(C)c1ccc2c(c1)C(C)(C)CCC2(C)C)=C\C(=O)O,inactive
15,COc1ccc(N2C(=O)N(c3c(C)cccc3Cl)Cc3cnc(Nc4ccc(C5CCN(C)CC5)cc4OC)nc32)nc1,17.8 µM (active)
16,Cc1ccc(C(=O)Nc2ccc(CN3CCN(C)CC3)c(C(F)(F)F)c2)cc1C#Cc1cnc2[nH]ncc2c1,5.01 µM (active)
17,CCN1C(=O)N2Cc3cc(OC)cc(OC)c3[C@@H](C)C=C2C12CCN(Cc1cc(C)cc(C)c1)CC2,25.1 µM (active)
18,O=C(Nc1cc(Oc2cc(F)c(NC(=O)C3(C(=O)Nc4ccc(F)cc4)CC3)cc2F)ccn1)C1CC1,inactive
19,CC(C)Oc1ccc(-c2nn([C@@H](C)c3oc4ccc(F)cc4c(=O)c3-c3cccc(F)c3)c3ncnc(N)c23)cc1F,inactive
20,CC(=O)O[C@H]1CC[C@@]2(C)C(=CC[C@@H]3[C@@H]2CC[C@]2(C)C(C(C)=O)=CC[C@@H]32)C1,inactive

row,Structure (SMILES),Potency
1,CC(C)Cc1ccc([C@@H](C)C(=O)NS(C)(=O)=O)cc1,inactive
2,Cc1cc(C(C#N)c2ccc(Cl)cc2)c(Cl)cc1NC(=O)c1cc(I)cc(I)c1O (stereo unspecified),3.66 µM (active)
3,Cc1c(N(C)C)c(=O)n(-c2ccccc2)n1C,inactive
4,CC(C)N(CCC(=O)c1ccc2ccccc2c1)Cc1ccccc1,14.1 µM (active)
5,CN=C(NC#N)NCCSCc1csc(N=C(N)N)n1,inactive
6,CCCCOC(=O)c1ccc(O)cc1,inactive
7,C[C@@H](O)[C@@H](C)Oc1nc(Nc2ccc(S(=N)(=O)C3CC3)cc2)ncc1C(F)(F)F (stereo partly specified),inactive
8,COc1cc2c(Oc3ccc4[nH]c(C)cc4c3F)ccnc2cc1OCC1(N)CC1,10 µM (active)
9,NC(=O)c1nc(F)c[nH]c1=O,inactive
10,CC(=O)OC[C@H]1O[C@@](COC(C)=O)(O[C@H]2O[C@H](COC(C)=O)[C@@H](OC(C)=O)[C@H](OC(C)=O)[C@H]2OC(C)=O)[C@@H](OC(C)=O)[C@@H]1OC(C)=O,inactive
11,Cc1c(F)ccc(C(=O)Nc2cc([N+](=O)[O-])ccc2N2CCN(C)CC2)c1Cl,inactive
12,Cc1onc(-c2c(Cl)cccc2Cl)c1C(=O)N[C@@H]1C(=O)N2[C@@H]1SC(C)(C)[C@@H]2C(=O)O,inactive
13,COc1ccc(-c2cc(C(O)C3CCCCN3)c3ccccc3n2)cc1 (stereo unspecified),11.2 µM (active)
14,N#Cc1cc2cc(CN3CCC(Nc4ncnc5sc(CC(F)(F)F)cc45)CC3)c(O)cc2n1Cc1cn[nH]c1,8.91 µM (active)
15,CNCc1ccc(-c2cc(-c3nc(-c4ccc(S(=O)(=O)C(C)C)cc4)cnc3N)on2)cc1,0.316 µM (active)
16,C=C1/C(=C\C=C2/CCC[C@]3(C)[C@@H]([C@H](C)CCCC(C)(C)O)CC[C@@H]23)C[C@@H](O)C[C@@H]1O,25.1 µM (active)
17,CN(C)CCCSc1ccccc1NC(=O)/C=C/c1ccccc1,inactive
18,O=C1CC(c2c[nH]c3ccc(F)cc23)C(=O)N1 (stereo unspecified),inactive
19,Clc1ccc(-c2nc3sccn3c2/C=N/OCc2ccc(Cl)c(Cl)c2)cc1,inactive
20,CC(C)(C)NCC(O)COc1cccc2c1CCC(=O)N2 (stereo unspecified),inactive
